A short description of assay [1]: inhibitors of TNFa-induced NFkB p65 translocation, primary screen, imaging, HUVEC, MLSMR starter and 10KST1 sets (AID 438;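 active means inhibition above 20% together with a positive visual image hit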;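 further: compound added about 3h40 before a 20 min TNFalpha stimulation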;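 on inhibition: signal is the nuclear over cytoplasmic p65 intensity ratio per well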). To be noted: HUVEC TNFa-induced p65 nuclear translocation; cell count: measured here: nuclei count (cytotoxicity indicator), at 2.08 µM; inhibition: at 2 µM, stronger effect = higher value, 0% TNFa-plus-vehicle, 100% no-TNFa wells.
The nature of assay [2]: inhibitors of mutant huntingtin aggregation, primary screen, imaging, exon1htt(103Q)mCFP cells, high-content imaging (AID 483;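 active means visual image review flags a hit and inhibition of aggregation exceeds 20%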;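 further: compound exposure lasted 3 days before fixation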;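 on nuclei count: percent of the per-plate median nuclei count of sample wells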). To be noted: exon1htt(103Q)mCFP cell line, aggregate imaging, at 2 µM; inhibition of aggregation: stronger effect = higher value; nuclei count: measured here: cell count, toxicity.
The nature of assay [3]: inhibitors of E-selectin induction by TNFa, primary screen, imaging, HUVEC, immunofluorescence, MLSMR starter and 10KST1 sets (AID 487;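 active means visually confirmed hit in the image check and inhibition above 20%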;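 on inhibition: signal is fraction of cell area covered by stained E-selectin grains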;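 on nuclei count: 100% = median nuclei count of all wells on the same plate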). The settings on record: HUVEC TNFalpha-induced E-selectin immunofluorescence imaging, at 2 µM; inhibition: stronger effect = higher value; nuclei count: measured here: cell number, toxicity.
Assay [4] is described as follows: DUSP6 inhibitors restoring Erk phosphorylation by chemical complementation, primary imaging in DUSP6-transfected HeLa (AID 609;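 active means compounds giving at least 50% inhibition in the cell-based MKP-3 phosphatase rescue imaging test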;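 on inhibition: phospho-Erk level distribution per well compared with pooled transfected vehicle control wells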). The settings on record: HeLa MKP-3 transfected, phospho-Erk imaging KS statistic, at 10 µM, cells stimulated with TPA for 15 min.
Assay [5] deals with Dual specificity protein phosphatase 6 (Homo sapiens) (UniProt Q16828). The assay is described as above. The settings on record: HeLa MKP-3 transfected, phospho-Erk imaging KS statistic; at 10 µM; stronger effect = higher value; cells stimulated with TPA for 15 min.
Chain of Dual specificity protein phosphatase 6 (Homo sapiens) (Q16828 whole entry, looked up): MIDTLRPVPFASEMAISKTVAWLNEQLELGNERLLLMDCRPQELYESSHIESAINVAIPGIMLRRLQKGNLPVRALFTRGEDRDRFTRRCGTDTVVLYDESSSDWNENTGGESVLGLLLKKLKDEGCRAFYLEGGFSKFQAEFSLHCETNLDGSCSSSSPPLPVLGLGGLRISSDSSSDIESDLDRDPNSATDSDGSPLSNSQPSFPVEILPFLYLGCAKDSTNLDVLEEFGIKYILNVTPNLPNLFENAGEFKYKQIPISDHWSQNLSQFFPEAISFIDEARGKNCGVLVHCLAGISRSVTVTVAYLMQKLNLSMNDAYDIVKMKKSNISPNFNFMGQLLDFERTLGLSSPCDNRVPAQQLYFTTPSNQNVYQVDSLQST
For assay [6], the target named is Voltage-gated potassium channel subunit beta-2 (Rattus norvegicus) (UniProt P62483). The experiment in a line: KvBeta enzyme negative modulators, primary screen, biochemical, NADPH fluorescence (AID 622;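 active means fluorescence slope higher than the sample average by over 3 SD, cut at about -0.22 in these data, passing the limit was not always enough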;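 further: slope of raw intensity against log time taken from 70 to 1610 s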). To be noted: recombinant KvBeta, 4-cyanobenzaldehyde reduction, at 10 µM, stronger effect = higher value.
Chain of Voltage-gated potassium channel subunit beta-2 (Rattus norvegicus) (P62483 whole entry, looked up): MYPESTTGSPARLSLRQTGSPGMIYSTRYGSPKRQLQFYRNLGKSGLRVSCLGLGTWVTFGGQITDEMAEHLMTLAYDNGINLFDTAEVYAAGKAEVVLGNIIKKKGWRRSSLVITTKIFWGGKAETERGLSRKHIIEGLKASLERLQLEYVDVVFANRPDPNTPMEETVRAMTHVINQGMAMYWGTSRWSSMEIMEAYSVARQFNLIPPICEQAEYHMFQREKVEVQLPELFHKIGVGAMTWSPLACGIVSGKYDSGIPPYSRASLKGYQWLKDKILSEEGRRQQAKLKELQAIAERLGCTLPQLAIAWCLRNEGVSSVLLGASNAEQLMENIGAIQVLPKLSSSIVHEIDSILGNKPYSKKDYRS
Assay [7] shares this target. The experiment in a line: KvBeta positive modulators, primary screen, biochemical, NADPH fluorescence (AID 623;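 active means NADPH fluorescence slope more negative than the mean of all samples by about 3 SD, 99.7% confidence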;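 further: fluorescence intensity change per second fitted from 20 to 320 s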). To be noted: Recombinant KvBeta, NADPH fluorescence decrease slope, 10 min; at 10 µM; stronger effect = lower value.
Assay [8] has as its target Muscarinic acetylcholine receptor M4 (Homo sapiens) (UniProt P08173). The experiment in a line: compounds altering M4/GIRK thallium flux, either direction, primary screen, M4 allosteric agonist project, cell-based, HEK293 M4/GIRK, BTC-AM (AID 625;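 active means fluorescence slope after compound addition differing from the mean of all tested samples at 99.7% confidence, mostly higher but some lower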;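 further: thallium influx through GIRK channels coupled to M4 in HEK293 cells with BTC-AM dye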). The settings on record: at 10 µM, actives lie on both sides.
Assay [9] can be described thus: inhibitors of larval lipid processing in zebrafish, primary screen, whole organism, PED6 fluorescence, gall bladder and intestine (AID 686;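 active means a full or partial loss of lipid-probe fluorescence in the fish gall bladder, intestine or both, judged by eye; inactive means no fluorescence loss, or compound toxic to the fish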;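 further: larvae 5 to 7 days old with five fish per well; signal comes from phospholipase A2 cleavage of quenched PED6 carried via bile; overnight exposure to compound and PED6 before scoring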). To be noted: Zebrafish larvae PED6 lipid processing, fluorescence scoring; screened at 20 µM (by protocol).
Assay [10] is described as follows: inhibitors of Chlamydomonas gravitaxis, primary screen, whole organism, Chlamydomonas reinhardtii, WT vs cilia-less mutant, absorbance, 96-well (AID 463189).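 Further: 0% = wild type cc124 cells in DMSO and 100% = ciliumless bld1 mutant cells.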 To be noted: OD600 absorbance, 2 days, at 10 µM, stronger effect = higher value.
A short description of assay [11]: inhibitors of Sendai virus-induced IRF3 signaling, primary screen, TLR/RLR signaling modifier project, cell-based, Sendai virus stimulus, luciferase, 10K MLSCN set (AID 602276;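 active means inhibition at or above 50% at 10 µM; inactive means inhibition below 50%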;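 further: firefly luciferase from ISG56 promoter only with Renilla not read in this screen; 0% = Sendai virus plus DMSO and 100% = medium plus DMSO without virus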). To be noted: HEK293 RL24 IRF3 luciferase reporter, at 10 µM, stronger effect = higher value.
Assay [12] in a line: inhibitors of poly I:C-induced TLR3 signaling, primary screen, cell-based, poly I:C stimulus, luciferase, 10K MLSCN set (AID 602277;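 active means inhibition of the reporter signal at or above 50%; inactive means inhibition below 50%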). The settings on record: HEK293-TLR3 RL24 IRF3 luciferase reporter, at 10 µM, stronger effect = higher value.
Where [13] appears, read: measured here: cell density z-score.
[14] abbreviates: measured here: nuclear c-Myc green intensity z-score.
[15] abbreviates: measured here: nuclear pErk red intensity z-score, stronger effect = higher value.

Several values for one entry are separate records, joined by “and”; a condition that tells them apart may be missing. Equal values may be shown once. Activity calls are given as the source filed them.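 How the source made its calls, unless noted: active means inhibition at or above 50% relative to wild type and mutant plate controls; inactive means inhibition below 50%.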

These results are taken from PubChem BioAssay.

Chain of Muscarinic acetylcholine receptor M4 (Homo sapiens) (P08173 whole entry, looked up): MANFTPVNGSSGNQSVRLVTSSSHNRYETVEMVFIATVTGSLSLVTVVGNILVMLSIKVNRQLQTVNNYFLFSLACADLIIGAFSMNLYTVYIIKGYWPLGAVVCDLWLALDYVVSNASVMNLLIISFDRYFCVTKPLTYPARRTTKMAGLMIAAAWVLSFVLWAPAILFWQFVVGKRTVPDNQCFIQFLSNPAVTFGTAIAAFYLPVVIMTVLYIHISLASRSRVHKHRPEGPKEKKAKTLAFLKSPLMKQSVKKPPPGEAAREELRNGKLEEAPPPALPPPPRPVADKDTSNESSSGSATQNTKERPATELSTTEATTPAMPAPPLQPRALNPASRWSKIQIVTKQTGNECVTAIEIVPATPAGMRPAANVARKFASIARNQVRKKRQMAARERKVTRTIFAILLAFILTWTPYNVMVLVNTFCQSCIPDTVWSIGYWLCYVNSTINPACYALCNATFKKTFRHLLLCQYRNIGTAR

Take `CC1(C)CNC(=O)c2sc(N3CCOCC3)nc2C1`: in assay [1], the cell count was 330. In addition, the inhibition in [1] is -0.5% (inactive); in assay [3] it was -112% (inactive); in assay [5] it was -0.159% (inactive); in assay [10], 0.902% (inactive); in assay [11], 17.2% (inactive); in assay [12] it was 15.4% (inactive). Also, the inhibition of aggregation in [2] was -17.3% (inactive). Besides, the nuclei count in assay [2] was 76.6%; in assay [3], 119%. Moreover, the results for the z-score in assay [4] (setting [13]), in assay [4] (setting [14]) and in [4] (setting [15]) were -0.682, 0.266 and 1.71, respectively. The fluorescence slope is -0.39 (inactive) in assay [6] and 0.00631 (inactive) in [8]. Besides, the NADPH fluorescence slope in [7] was -4.4e-05 (inactive). Also, the compound was classed as inactive in assay [9].

Turning to `COc1ccc(/C(O)=C2/C(=O)C(=O)N(CCCN(C)C)C2c2ccco2)cc1Cl` (stereo not given), the cell count in assay [1] is 697. In addition, the inhibition is -3.7% (inactive) in assay [1]; -9% (inactive) in assay [3]; 6.04% (inactive) in assay [5]; 14.2% (inactive) in assay [10]; -5.81% (inactive) in assay [11]; -1.63% (inactive) in assay [12]. Besides, the inhibition of aggregation in assay [2] is -6.2% (inactive). For the same compound, the nuclei count in [2] was determined as 110%; in assay [3] it was 134%. Moreover, the z-score was 0.269 in assay [4] (setting [13]), -1.33 in [4] (setting [14]) and -0.259 in [4] (setting [15]). For the same compound, the figures for the fluorescence slope in [6] and in assay [8] were -0.426 (inactive) and 0.00515 (inactive), respectively. For the same compound, the NADPH fluorescence slope in assay [7] was -4.3e-05 (inactive). Moreover, in assay [9], the result was inactive.

On to `CC(CCc1ccccc1)NCC(O)c1ccc(O)c(C(N)=O)c1` (stereo not given), for which, in [1], the cell count is 612. Besides, the inhibition was -8.1% (inactive) in [1]; -7.9% (inactive) in [3]; 13.3% (inactive) in assay [5]; 10.1% (inactive) and -0.75% (inactive) in [10]; -17.5% (inactive) in [11]; 5.32% (inactive) in assay [12]. In addition, the inhibition of aggregation in assay [2] was -15.6% (inactive). Moreover, the nuclei count in assay [2] was 103%; in assay [3] it was 107%. Moreover, the z-score in [4] (setting [13]) is 0.375; in assay [4] (setting [14]), -0.198; in assay [4] (setting [15]), -0.807. For the same compound, the fluorescence slope is -0.442 (inactive) in [6] and 0.00425 (inactive) in assay [8]. Besides, the NADPH fluorescence slope in assay [7] is 2.9e-05 (inactive). Also, in [9], the compound was classed as inactive.

Take `CCCCc1nc(NCCNC(=O)c2ccco2)c(C#N)c2c1CSC(C)(C)C2`: in [1], the cell count stood at 552. In addition, the inhibition is -4.6% (inactive) in assay [1]; -75.5% (inactive) in assay [3]; 9.07% (inactive) in assay [5]; 3.31% (inactive) in [10]; 1.84% (inactive) in assay [11]; 7.1% (inactive) in assay [12]. Moreover, the inhibition of aggregation in assay [2] was -1% (inactive). Moreover, the nuclei count in assay [2] came to 95.2%; in assay [3] it was 122%. The figures for the z-score in assay [4] (setting [13]), in assay [4] (setting [14]) and in assay [4] (setting [15]) were 0.34, -0.704 and 0.0149, respectively. For the same compound, the fluorescence slope was -0.478 (inactive) in [6] and 0.00431 (inactive) in assay [8]. For the same compound, the NADPH fluorescence slope in assay [7] is -5.7e-05 (inactive). Moreover, the call in [9] was inactive.

`CCOC(=O)c1ccc2nc(NC(NC(C)=O)(C(=O)OC)C(F)(F)F)sc2c1` (stereo not given): the cell count in assay [1] was 520. The inhibition in assay [1] is -8.2% (inactive); in [3], -23.9% (inactive); in assay [5], 9.42% (inactive); in assay [10] it was -10.3% (inactive); in assay [11], 133% (active); in [12], 99% (active). Moreover, the inhibition of aggregation in assay [2] was -4% (inactive). Besides, the nuclei count in assay [2] worked out at 93.1%; in assay [3] it was 130%. In addition, the values for the z-score in assay [4] (setting [13]), in [4] (setting [14]) and in [4] (setting [15]) were 1.37, -0.549 and -0.534, respectively. In addition, the fluorescence slope in assay [6] is -0.458 (inactive); in assay [8], 0.00434 (inactive). For the same compound, the NADPH fluorescence slope in [7] is -9.4e-05 (inactive). The call in [9] was inactive.
